Screening results as filed in PubChem.
Myeloid diff 2: promotes myeloid progenitor differentiation | ER-HoxA9 myeloid progenitors, lysozyme-GFP differentiation, flow cytometry | calls only at 10 µM | actives 1% (n = 360,000) | AID 624256;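 active = normalized GFP-positive differentiation at or above the plate's own cutoff, the solvent-only control mean plus 3 SD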;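 also: cells exposed to compound for four days before flow analysis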
Granule exo inh: blocks lytic granule exocytosis; actives 0.66% (n = 360,000); inhibition, % at 10 µM; TALL-104 LAMP-1 surface exposure, flow cytometry; cells stimulated with thapsigargin and PMA;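 active = inhibition above about 55%, limit read from the data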
ABCB6 inh MLPCN: inhibitors of human ABC transporter ABCB6; Q9NP58; K562-ABCB6 porphyrin accumulation, flow cytometry, 1 h; hits give low values; fluorescence ratio to DMSO, % at 10 µM; actives 0.19% (n = 360,000); AID 602162;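 active = fluorescence ratio to DMSO below 75%, the collection mean minus 3 SD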;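 also: signal is porphyrin accumulated inside mitochondria; 100% equals median channel fluorescence of DMSO control wells; lower ratio means ABCB6 inhibition with less porphyrin fluorescence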
Target sequence (Q9NP58 whole entry, looked up): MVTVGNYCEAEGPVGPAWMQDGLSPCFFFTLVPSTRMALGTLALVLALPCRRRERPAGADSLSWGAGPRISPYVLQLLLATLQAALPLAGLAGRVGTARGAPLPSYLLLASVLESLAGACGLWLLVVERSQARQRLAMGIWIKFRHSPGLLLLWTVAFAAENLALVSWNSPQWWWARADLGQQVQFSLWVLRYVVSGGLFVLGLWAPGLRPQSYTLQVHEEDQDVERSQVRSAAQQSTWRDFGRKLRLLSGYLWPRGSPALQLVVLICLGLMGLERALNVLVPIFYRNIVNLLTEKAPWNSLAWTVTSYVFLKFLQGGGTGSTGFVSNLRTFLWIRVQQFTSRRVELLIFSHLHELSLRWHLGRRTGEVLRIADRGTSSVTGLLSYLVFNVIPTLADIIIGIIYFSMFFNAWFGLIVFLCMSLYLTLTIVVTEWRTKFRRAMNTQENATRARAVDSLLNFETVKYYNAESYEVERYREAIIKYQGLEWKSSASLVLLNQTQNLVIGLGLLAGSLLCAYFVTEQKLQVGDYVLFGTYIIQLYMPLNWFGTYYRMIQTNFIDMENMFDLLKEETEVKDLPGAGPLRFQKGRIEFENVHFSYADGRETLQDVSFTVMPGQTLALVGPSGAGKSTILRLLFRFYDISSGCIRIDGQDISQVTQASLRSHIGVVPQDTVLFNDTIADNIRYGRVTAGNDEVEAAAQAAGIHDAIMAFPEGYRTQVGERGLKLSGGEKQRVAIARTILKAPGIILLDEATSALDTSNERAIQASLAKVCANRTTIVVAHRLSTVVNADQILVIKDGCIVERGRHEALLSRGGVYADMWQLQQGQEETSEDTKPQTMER
Starred values were filed as active, the others as inactive. Rows were chosen to be rich in hits. Some 1.8% of all compounds tested hit in one or more screens of this group.

COCCNC(=O)c1c(NC(=O)c2ccc(Br)o2)n(Cc2ccccc2)c2nc3ccccc3nc12 was read as Myeloid diff 2 active, Granule exo inh -2.2 and ABCB6 inh MLPCN 106.0.
Screening O=C1NC(=O)N(c2ccccc2)C(=O)/C1=C/C=C/c1ccco1 returned Myeloid diff 2 inactive, Granule exo inh 19.1 and ABCB6 inh MLPCN 100.0.
Screening Nc1ncnc2c1ncn2[C@@H]1O[C@H](C(=O)NCCc2ccc(F)cc2)[C@@H](O)[C@H]1O returned Myeloid diff 2 inactive, Granule exo inh -2.3 and ABCB6 inh MLPCN 99.0.
Screening Cc1ccc(N2C(=O)NC(=O)/C(=C\C=C\c3ccco3)C2=O)cc1C returned Myeloid diff 2 active, Granule exo inh 58.6* and ABCB6 inh MLPCN 92.0.
`CCCCCCCCn1sccc1=O` gave Myeloid diff 2 active, Granule exo inh 36.5 and ABCB6 inh MLPCN 92.0.
`CCN(CC)c1ccc(CNCCc2ccccc2F)cc1` gave Myeloid diff 2 inactive, Granule exo inh 0.5 and ABCB6 inh MLPCN 98.0.
CCN(CC)P(=O)(Oc1ccccc1)Oc1ccccc1 was read as Myeloid diff 2 inactive, Granule exo inh -10.0 and ABCB6 inh MLPCN 101.0.
Screening CCOP(=O)(/C=C(\Cl)c1ccccc1)C(O)c1ccc(F)cc1 (stereo unspecified) returned Myeloid diff 2 inactive, Granule exo inh 12.5 and ABCB6 inh MLPCN 99.0.
Cc1cccc(N2C(=O)NC(=O)/C(=C\C=C\c3ccco3)C2=O)c1 was read as Myeloid diff 2 inactive, Granule exo inh 28.3 and ABCB6 inh MLPCN 94.0.
For Cc1cccc(N2C(=O)NC(=O)/C(=C\c3cccn3-c3ccc(Cl)cc3)C2=O)c1 the results were Myeloid diff 2 inactive, Granule exo inh 73.0* and ABCB6 inh MLPCN 107.0.
Screening CCN1CCN(S(=O)(=O)c2ccc(Cl)c(C(=O)Nc3ccc(C(=O)N(CC)CC)cc3)c2)CC1 returned Myeloid diff 2 inactive, Granule exo inh -2.3 and ABCB6 inh MLPCN 99.0.
`Cc1cc(C)cc(N2C(=O)NC(=O)/C(=C/c3cccn3-c3ccc(Cl)cc3)C2=O)c1` gave Myeloid diff 2 inactive, Granule exo inh 13.4 and ABCB6 inh MLPCN 91.0.
Cc1ccc(N2C(=O)NC(=O)/C(=C\C=C\c3ccco3)C2=O)cc1 was read as Myeloid diff 2 inactive, Granule exo inh 89.9* and ABCB6 inh MLPCN 100.0.
`COC(=O)C1=C(c2cccc(OC)c2OC)C[C@@H]2CC[C@H]1N2C(=O)N1CCC(C)CC1` gave Myeloid diff 2 inactive, Granule exo inh -1.5 and ABCB6 inh MLPCN 102.0.
COCCCNC(=O)c1c(NC(=O)c2ccco2)n(Cc2ccccc2)c2nc3ccccc3nc12 was read as Myeloid diff 2 inactive, Granule exo inh 6.8 and ABCB6 inh MLPCN 124.0.
Screening CCc1ccc(N2C(=O)NC(=O)C(CCc3ccncc3)(CCc3ccncc3)C2=O)cc1 returned Myeloid diff 2 inactive, Granule exo inh 0.9 and ABCB6 inh MLPCN 90.0.
O=C1NC(=O)N(c2ccc3c(c2)OCO3)C(=O)/C1=C/c1ccc(N2CCCC2)o1 was read as Myeloid diff 2 active, Granule exo inh -9.2 and ABCB6 inh MLPCN 153.0.
`O=C(Cc1ccccc1)N1CCN(Cc2ccccc2Cl)CC1` gave Myeloid diff 2 inactive, Granule exo inh -2.5 and ABCB6 inh MLPCN 93.0.
CCOC(=O)C1(c2ccccc2)CCN(CCC(C#N)(c2ccccc2)c2ccccc2)CC1 was read as Myeloid diff 2 inactive, Granule exo inh 15.1 and ABCB6 inh MLPCN 102.0.
Screening COC(=O)C1=C(c2ccc3ccccc3c2)C[C@@H]2CC[C@H]1N2C(=O)N1CCCC1 returned Myeloid diff 2 inactive, Granule exo inh -0.3 and ABCB6 inh MLPCN 99.0.
CN(C)CCSC1c2ccccc2CSc2ccccc21 (stereo unspecified) was read as Myeloid diff 2 inactive, Granule exo inh 30.7 and ABCB6 inh MLPCN 98.0.
`CCOc1ccc(N2C(=O)NC(=O)/C(=C\c3ccc(N4CCCCC4)o3)C2=O)cc1` gave Myeloid diff 2 inactive, Granule exo inh -4.5 and ABCB6 inh MLPCN 109.0.
Screening Cc1ccc(S(=O)(=O)N2Cc3ccccc3-n3nncc3C2)cc1 returned Myeloid diff 2 inactive, Granule exo inh 1.1 and ABCB6 inh MLPCN 100.0.
CS(=O)(=O)c1ccc(C(=O)N2CCC(C(=O)O)(c3ccccc3)CC2)cc1 was read as Myeloid diff 2 inactive, Granule exo inh -5.5 and ABCB6 inh MLPCN 94.0.
For CN1C(=O)/C(=C/c2ccc(Cl)s2)C(=O)NC1=S the results were Myeloid diff 2 active, Granule exo inh 13.0 and ABCB6 inh MLPCN 117.0.
Cc1ccsc1/C=C1\C(=O)NC(=S)N(C)C1=O was read as Myeloid diff 2 inactive, Granule exo inh 6.6 and ABCB6 inh MLPCN 96.0.
`O=C(c1cccnc1)c1cc2ccccc2[nH]1` gave Myeloid diff 2 inactive, Granule exo inh -4.2 and ABCB6 inh MLPCN 83.0.
